Source: PubChem BioAssay (NCI)
The panel holds about 83,000 compounds, 20% with a hit somewhere; the sample as a whole holds those more often.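 96-well plates, one dose, 48 hours. Percent growth reported; active if below 10.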 Values without a mark were called inactive. Activity calls are given as the source filed them.

Experiments:
Assay in all cases: NCI-60 one-dose screen, 48 h (100 = growth as untreated, 0 = no growth, -100 = all killed)
Conditions in all cases: 10 µM unless noted
HCT-15 colon = tested on: HCT-15 colon
HT29 colon = tested on: HT29 colon
SNB-75 CNS = tested on: SNB-75 CNS
SNB-19 CNS = tested on: SNB-19 CNS
U251 CNS = tested on: U251 CNS
PC-3 prostate = tested on: PC-3 prostate
SK-MEL-5 melanoma = tested on: SK-MEL-5 melanoma
UACC-62 melanoma = tested on: UACC-62 melanoma
LOX IMVI melanoma = tested on: LOX IMVI melanoma
SK-MEL-28 melanoma = tested on: SK-MEL-28 melanoma

Row | SMILES | growth (HCT-15 colon) | growth (HT29 colon) | growth (SNB-75 CNS) | growth (SNB-19 CNS) | growth (U251 CNS) | growth (PC-3 prostate) [%] | growth (SK-MEL-5 melanoma) [%] | growth (UACC-62 melanoma) | growth (LOX IMVI melanoma) | growth (SK-MEL-28 melanoma) [%]
1 | CCCCCCCCn1ccc2cc(NC(=O)Cn3cc(CN4CCOCC4)nn3)ccc21 | 92.4% | 108% | 100% | 92.9% | 88.5% | 75.2 | 86.7 | 86.8% | 102% | 99.8
2 | CCCn1c(=S)sc2c1nc(C)n1c(Nc3ccccc3)nnc21 | 74.8% | 87.5% | 102% | 70.8% | 60.9% | 93.5 | 35 | 32.3% | 66.2% | 104
3 | COc1ccc(OC)c(Nc2nnc(-c3ccc(Cl)cc3)o2)c1 | 96% | 48.9% | 59.4% | 58.4% | 2.55% (active) | 88.4 | 104 | 97.5% | 73.8% | 102
4 | COc1ccc(C2C3=C(COC3=O)N(CCO)c3cc4c(cc32)OCCO4)cc1OC (stereo not given) | 31.3% | 4.76% (active) | -8.37% (active) | 37.4% | 26.4% | 23.8 | 21 | 18.1% | 42.1% | 48.7
5 | N=C(N)c1ccc(-c2ccc(-c3ccc(Cl)cc3)o2)o1 | -78.1% (active) | -58.3% (active) | 69.8% | -68.3% (active) | -95.5% (active) | 43.9 | 76 | -67.4% (active) | -73% (active) | 96.9
6 | CSCCC(NC(=O)c1ccccc1)C(=O)N/N=C1\S/C(=C/c2ccc(Cl)cc2)C(=O)N1C (stereo not given) | 96.4% | 91.4% | 57.8% | 68.1% | 64.2% | 84.9 | 82.9 | 91.1% | 89.3% | 85.9
